KB-3-1 cytotox = qHTS assay for MDR1-selective chemotherapeutics: Primary screen using the parental adenocarcinoma cell KB-3-1; KB-3-1 viability, CellTiter-Glo ATP luminescence, 72 h; Potency, µM (titrated, usually from 46.1 µM), actives largely listed as cytotoxic; hit rate 1.4% among 400,000; note: % is set by controls: 0 for no effect and ±100 for the full control effect; nearly all actives have a fitted effect of over 60% in size
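72 h, 37 °C compound treatment of KB-3-1 parental cells; CellTiter-Glo added, 10 min, luminescence read. Data corrected against DMSO-only plates and normalized before curve fitting.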
HT1080 IDH1KD tx = qHTS for induction of synthetic lethality in tumor cells producing 2HG: qHTS for the HT-1080-IDH1KD cell line. HT-1080 IDH1 knockdown viability, ATP luminescence, 48 h. Potency, µM (highest dose often 46.1 µM), for the others: at the highest dose activity, negative = toxicity, most hits filed as cytotoxic. hit rate 2% among 360,000. AID 686971, 2013;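 note: 0% = DMSO wells and -100% = cell-free medium wells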
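Luminescent ATP read-out (CellTiter-Glo, 10 min at room temperature) after 48 h compound exposure at 37 °C gave viability of IDH1-knockdown HT-1080 cells. Activity was normalised to DMSO and cell-free wells, then fitted as concentration-response curves.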
ATXN2 expr inh = Primary qHTS for Inhibitors of ATXN expression; HEK-293 ATXN2-luciferase reporter, luminescence, 24 h; Potency, µM (highest dose often 57 µM), for inactives: top-dose activity change, negative = inhibition, hits mostly inhibitors; hit rate 0.72% among 360,000; AID 1745845, 2022; note: % is set by controls: 0 for no effect and ±100 for the full control effect; nearly all actives have a fitted effect of over 55% in size
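qHTS (up to 57 uM final) was run with 24 h compound exposure of reporter cells at 37 °C. Each well was multiplexed: SteadyGlo luminescence measured ATXN2-luciferase expression after a fluorogenic Gly-Phe-AFC viability readout (25 uM final).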
ATXN viability = Viability Counterscreen for Primary qHTS for Inhibitors of ATXN expression | AID 651635, 2014 | S2 cells (HEK-293 line with an ATXN2-luciferase reporter) viability, CellTiter-Fluor protease fluorescence, 24 h | Potency, µM (top dose mostly 56.7 µM), hits mostly cytotoxic | hit rate 0.49% among 400,000; note: nearly all actives have a fitted effect of over 40% in size
KB-V1 MDR tox = qHTS assay for MDR1-selective chemotherapeutics: Primary screen using the drug-selected MDR subline cells KB-V1; KB-V1 MDR cells viability, CellTiter-Glo, 72 h; Potency, µM (highest dose often 46.1 µM), most hits filed as cytotoxic; hit rate 3.4% among 400,000; note: % is set by controls: 0 for no effect and ±100 for the full control effect; nearly all actives have a fitted effect of over 60% in size
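KB-V1 MDR subline cells in DMEM (phenol-red free, 10% FBS) exposed to compounds in qHTS concentration series for 72 h at 37 degrees C. Viability read by CellTiter-Glo luminescence; concentration-effect curves fitted after normalization and correction.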
HT1080-NT tox = qHTS for induction of synthetic lethality in tumor cells producing 2HG: qHTS for the HT-1080-NT fibrosarcoma cell line. HT-1080-NT fibrosarcoma viability, CellTiter-Glo ATP luminescence, 48 h. Potency, µM (series often up to 46.1 µM), for inactives: at the top dose activity, negative = less viability, actives largely listed as cytotoxic. hit rate 1.6% among 360,000. AID 686970, 2013;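 note: NT is the 2HG producing partner of a matched IDH1 knockdown line; 0% = DMSO-treated cells and -100% = media-only wells without cells; nearly all actives have a fitted effect of over 55% in size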
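Read-out is CellTiter-Glo luminescence after 10 minutes at room temperature, following 48 hours' compound treatment of HT-1080-NT cells (750 cells/well, RPMI, 5% FBS, 37 degrees C).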
An asterisk follows results filed as active; i = inactive; ? = inconclusive; . = not tested or not shown; [ ] = remark or other dose. Shown are actives, neighbours in structure and some others; about 6.2% of the full set was active somewhere. Calls come from the whole dose curve; as a rule, active = well fitted curve in the direction sought with a large enough effect; inconclusive = small, poorly fitted or top-dose-only effect, or another doubt; inactive = no such curve, though single readings can be large; an effect the other way counts as inactive or inconclusive. Potency is the fitted concentration of half-maximal effect.

SMILES | KB-3-1 cytotox | HT1080 IDH1KD tx | ATXN2 expr inh | ATXN viability | KB-V1 MDR tox | HT1080-NT tox
Cc1cc2cc(CN(Cc3ccco3)C(=S)NCC3CCCO3)c(=O)[nH]c2cc1C (centres undefined) | i | 10% | -6% | i | 9.2µM* | 2%
CC(=O)Nc1ccc(Nc2nc(Nc3ccc(Cl)cc3)nc(N3CCOCC3)n2)cc1 | i | . | . | . | i | .
O=C(Cc1ccc[nH]c1=O)c1ccc(F)cc1 | i | . | . | . | i | .
COc1ccc(C(=O)N=c2sc3c(C)ccc(OC)c3n2C)cc1OC | ? | 9% | . | i | 18µM* | 9%
CCOc1ccccc1C(=O)N[C@H](C(=O)OCc1cc(=O)oc2cc(C)ccc12)C(C)C | i | -23% | -22% | i | 3.3µM* | -19%
CCN1CC2=C(OC(N)=C(C#N)C2c2cccs2)/C(=C\c2cccs2)C1 (centres undefined) | i | ? | ? | i | i | 22µM*
COc1ccccc1CNC(=O)C1CC2Cn3c(nc4ccccc43)C2N1C (centres undefined) | i | -7% | -2% | i | ? | 2%
O=S(=O)(c1ccc(F)c(F)c1F)N1CCN(c2ncnc3sccc23)CC1 | ? | -29% | 0% | i | 2.3µM* | -6%
CC(C)CCNC(=O)c1cc(-c2ccco2)nc2ccccc12 | i | -2% | -1% | i | 9.2µM* | 0%
CCc1nc2ccc(C(=O)Nc3ccc4c(c3)OCC(=O)N4)cn2c1N(CC)Cc1cccc(Br)c1 | i | -11% | ? | 40µM* | i | ?
COc1ccc(S(=O)(=O)N2CCc3ccccc3C2)cc1OC | i | -3% | 8% | i | i | -1%
CC(O)(CS(=O)(=O)Cc1ccccc1)c1ccc(Cl)cc1 (centres undefined) | i | -2% | . | i | i | 10%
c1ccc(-c2cc(-c3nn4c(-c5ccco5)nnc4s3)c3ccccc3n2)cc1 | i | ? | ? | ? | i | -22%
Cc1cccc(COCC(Cc2ccccc2)N2CCN(C(=O)c3ccc(C(F)(F)F)cc3)CCC2=O)c1 (centres undefined) | 21µM* | -29% | ? | ? | 12µM* | -2%
CCOc1ccc(N=Nc2c(=O)[nH]n3c(=O)cc(C)[nH]c23)cc1 | 23µM* | ? | -6% | i | ? | ?
CCc1cccc(NC(=O)CN(c2ccc(C)cc2)S(=O)(=O)c2c(C)noc2C)c1 | i | -8% | . | i | ? | -21%
Cc1ccc(C(=O)COC(=O)C2C3C=CC(C3)C2C(=O)OCC(=O)c2ccc(C)c(C)c2)cc1C (centres undefined) | ? | -1% | 5% | i | 16µM* | 3%
COc1cc2c(cc1Cl)/C(=C\CCN(C)C)c1ccccc1S2 | ? | ? | -37% | ? | 16µM* | ?
CCSc1nsc(NC(=O)Nc2cccc(OC)c2)n1 | ? | ? | -27% | i | ? | ?
COC(=O)CSC1=C(C#N)C(c2ccc(C(C)C)cc2)CC(=O)N1 (centres undefined) | i | 3% | -12% | i | i | 6%
CCOC(=O)N(C)c1c(CC)nc2c(OCc3cccc(Cl)c3)cccn12 | i | -27% | ? | ? | i | -22%
Cc1ccc(S(=O)(=O)N2CCCc3cc(NS(=O)(=O)c4cc(F)ccc4F)ccc32)cc1 | ? | . | ? | ? | i | .
COc1cccc(-c2cnc(C(O)c3cccc(CN4CCCCC4)c3)[nH]2)c1 (centres undefined) | i | 5% | 8% | i | i | 8%
Cc1c(CCOc2ccc(C(=O)O)cc2)c2cc(Cl)ccc2n1C(c1ccccc1)c1ccccc1 | . | . | -20% | . | . | .
C[n+]1c2n(c3ccccc31)N=C(c1ccc(Cl)cc1)CS2 | 5.8µM* | ? | ? | i | i | ?
SMILES | KB-3-1 cytotox | HT1080 IDH1KD tx | ATXN2 expr inh | ATXN viability | KB-V1 MDR tox | HT1080-NT tox
Cc1cc(CCCCCCCCc2cc(C)cc(=O)o2)oc(=O)c1 | i | -7% | -8% | i | 7.3µM* | 6%
COc1ccc2c(c1)C(=O)N1[C@H]3c4cc(Cl)ccc4OC[C@@H]3[C@H](c3ccccc3)[C@]1(C)C(=O)N2 | ? | 15µM* | -17% | i | ? | 6.5µM*
CC1Sc2n(c3ccccc3[n+]2C)N=C1c1ccccc1 (centres undefined) | 7.3µM* | 7.3µM* | -21% | i | i | -23%
COc1cc(/C=N/OCC(=O)Nc2cc(C)cc(C)c2)ccc1OCc1ccc(Cl)cc1 | ? | -4% | 45% | i | 21µM* | 9%
C/C(=N\NC(=S)NC1CCCCC1)c1ccccc1 | 16µM* | 2% | 36% | i | i | 8%
CCCN1C(=O)c2ccc(C(=O)NCc3ccco3)cc2C1=O | i | -17% | 8% | i | i | -14%
Cc1cccc(CNC(=O)c2cnn(-c3nccc(-c4ccccc4C(F)(F)F)n3)c2C)n1 | . | . | . | i | . | .
CN1C/C(=C/c2ccccc2[N+](=O)[O-])C(=O)/C(=C\c2ccccc2[N+](=O)[O-])C1 | ? | 3.7µM* | ? | . | i | 2.9µM*
CCOC(=O)N1CCC(c2cc(=O)n3[nH]c(-c4ccccc4)cc3n2)CC1 | i | 12% | 4% | i | i | 13%
O=[N+]([O-])c1ccc(S(=O)(=O)N2CCN(Cc3c[nH]c4ccccc34)CC2)cc1 | i | 5% | -3% | i | 21µM* | -20%
O=c1[nH]c(=O)n(CCCc2ccccc2)cc1-c1ccccc1 | i | 24% | 4% | i | 13µM* | 8%
CCOc1ccc2nc(SCC(=O)N3c4ccccc4Sc4ccccc43)sc2c1 | i | 9% | 12% | i | i | 8%
CN(Cc1ccc(F)cc1)C(=O)C(c1ccccc1)c1ccccc1 | i | -5% | -10% | i | i | 0%
COc1ccc(-c2cc(C(F)(F)F)n3nc(C(=O)Nc4cccc(C(F)(F)F)c4)c(Br)c3n2)cc1 | i | . | 6% | i | ? | .
O=C(N/N=C/c1cccc(OC(=O)c2cccc(Br)c2)c1)c1cccnc1 | ? | -2% | 3% | i | i | 4%
Cc1ccc(C(=O)N2CC=C(c3ccccc3)CC2)o1 | i | 18% | 2% | i | i | 16%

Bioassay records: PubChem, National Center for Advancing Translational Sciences (NCATS)
